# A selection: hits, their analogues and other compounds. The true share with any hit is near 3.5%.
# FBW7 act – human FBW7 E3 ligase activation, primary screen. Q969H0. AlphaScreen FBW7–phospho-cyclin E peptide binding, activator screen. 650,000 tested, 0.13% active. normalized activity (activation), % at 26.1 µM; in the data active means normalized activity above about 1.9%;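 further: purified mutant Fbw7 with reduced substrate affinity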
# GPR151 activ – activators of human GPR151. Q8TDV0. PathHunter beta-arrestin GPR151 cells, luminescence. activation, % at 11.2 µM. 650,000 tested, 1% active; in the data active means activation above about 4.9%
# MITF inh – blocks human microphthalmia-associated transcription factor. inhibition, % at 2.6 µM. AID 1259374. AlphaScreen MITF homodimerization, bead proximity signal. 650,000 tested, 0.91% active. O75030; in the data active means inhibition above about 50%
# Target sequence (O75030 whole entry, looked up): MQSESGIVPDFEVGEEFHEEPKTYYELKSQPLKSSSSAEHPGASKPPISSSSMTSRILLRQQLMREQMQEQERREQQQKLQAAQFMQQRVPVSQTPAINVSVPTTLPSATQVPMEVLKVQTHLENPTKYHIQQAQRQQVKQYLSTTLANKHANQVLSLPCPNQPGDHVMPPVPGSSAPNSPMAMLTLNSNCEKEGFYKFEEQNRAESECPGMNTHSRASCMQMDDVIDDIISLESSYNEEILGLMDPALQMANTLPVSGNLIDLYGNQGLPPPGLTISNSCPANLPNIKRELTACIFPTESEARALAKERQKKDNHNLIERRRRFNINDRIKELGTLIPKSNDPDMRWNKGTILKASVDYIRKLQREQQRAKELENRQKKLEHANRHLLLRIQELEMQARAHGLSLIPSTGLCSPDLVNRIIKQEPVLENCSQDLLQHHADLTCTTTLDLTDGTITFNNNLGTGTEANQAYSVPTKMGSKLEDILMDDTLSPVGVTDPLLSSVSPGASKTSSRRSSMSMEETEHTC
# TEAD-YAP inh – TEAD-YAP interaction inhibition. HEK-TIYL cells, TEAD-Gal4/YAP UAS-luciferase luminescence. inhibition, % at 9.12 µM. 640,000 tested, 1.4% active. AID 1259422; in the data active means inhibition above about 32%
# GPR151 confirm – human GPR151 activation, confirmation screen; shares compounds with GPR151 activ; GPR151 PathHunter beta-arrestin cells, luminescence, 90 min; % of EA-reagent control over plate median; activation, % at 11.2 µM; 6,700 tested, under 10 active; AID 1508609;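 active means mean percent activation across replicates above the confirmation screen cutoff of 4.91%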
# GPR119 ag – GPR119 activation, counter-screen for GPR151 activators. shares compounds with GPR151 activ. GPR119 PathHunter beta-arrestin cells, luminescence, 90 min; 0 = compound-well median, 100 = enzyme-acceptor control. activation, % at 11.2 µM. 6,700 tested, 0.3% active. AID 1508611;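 active means mean percent activation in the counterscreen above 29.09%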;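 further: counterscreen on off-target GPR119 to flag nonselective hits from the GPR151 activator screen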
# Numbers stand for hits; . = inactive; / = not tested or not shown; ! = a repeat was not active.
SMILES,FBW7 act,GPR151 activ,MITF inh,TEAD-YAP inh,GPR151 confirm,GPR119 ag
CN(C)S(=O)(=O)c1cccc(-c2cn3cc(Cl)ccc3n2)c1,.,.,.,.,/,/
CC(=O)Oc1ccc(C(=O)Nc2cccc(C(=O)NC(C)(C)C)c2)cc1,.,.,.,.,/,/
COc1ccc(-c2noc(N3CCCC(C(=O)N4CCCc5ccccc54)C3)n2)cc1 (stereo not drawn),.,.,.,.,/,/
Cc1cc2nnc(SCC(=O)Nc3sc4c(c3C#N)CCC(C)C4)n2c2ccccc12 (stereo not drawn),.,5.3,.,.,.,.
Cc1nc2sccn2c(=O)c1S(=O)(=O)N1CCC(Cc2ccccc2)CC1,.,6.2,.,.,.,.
CS(=O)(=O)N(CC(=O)N1CCCC1)c1ccc2c(c1)OCCO2,.,9.5,.,.,.,.
COc1ccccc1Nc1nc(-c2sc(C)nc2C)cs1,.,.,.,.,/,/
Cc1ccccc1N1C(=O)c2ccc(Oc3ccc([N+](=O)[O-])cc3)cc2C1=O,.,.,.,.,/,/
Cc1cc(N2C(=O)C3C4CC(c5ccccc5)C(C4)C3C2=O)no1 (stereo not drawn),.,11,.,.,.,.
CC(=O)Nc1cccc(C(F)(F)F)c1,.,.,.,.,/,/
CCOC(=O)c1sc2nc3c(c(-c4ccccc4Cl)c2c1N)CCCC3,.,.,.,.,/,/
Ic1ccc(-c2ncc3ccccn23)cc1,.,.,.,.,/,/
COC(=O)C1=C(C)NC(=O)NC1c1cc(OC)c(O)c([N+](=O)[O-])c1 (stereo not drawn),.,.,.,.,/,/
O=C(O)c1ccc(-n2ccnc2)c([N+](=O)[O-])c1,.,.,.,.,/,/
CC[C@@H]1NC(=O)[C@@H]2C[C@H](NC(=O)Oc3ccc(C)cc3)CN2C1=O,.,.,.,.,/,/
C=CCc1cc(OC)ccc1OCCCNCCCOC,.,.,.,.,/,/
O=C(O)c1ccccc1-c1ccccc1C(=O)NC1CS(=O)(=O)CC1O (stereo not drawn),.,5.1,.,.,.,.
CCOc1cc(CN2CCN(C(=O)c3cccc(F)c3)CC2)ccc1OC,.,.,.,.,/,/
CC(=O)Nc1ccc(Nc2cc(C)nc(N3CCN(c4ccccn4)CC3)n2)cc1,.,.,.,.,/,/
Cc1nccc2[nH]c(=O)c(C(=O)NCCc3ccccc3)cc12,.,7.3,.,.,.,.
COc1ccc(CNC(=O)CSc2nnc3sc4ccccc4n23)cc1C(=O)O,.,5.5,.,.,.,.
C#C[C@]1(O)CC[C@H]2[C@@H]3CCC4=CC(=O)CC[C@@H]4[C@H]3CC[C@@]21C,.,.,.,/,/,/
COc1cccc(CNC(=O)Cn2ncc3c(Cl)cccc32)c1,.,.,.,.,/,/
O=C(C1CCN(Cc2ccccc2F)CC1)N1CCc2ccccc2C1,.,.,.,.,/,/
O=c1[nH]c2cccnc2[nH]c1=O,.,10,.,.,.,.
SMILES,FBW7 act,GPR151 activ,MITF inh,TEAD-YAP inh,GPR151 confirm,GPR119 ag
COc1ccc(OC)c(C2CC(=O)N3CN(c4ccccc4)CSC3=C2C#N)c1 (stereo not drawn),.,5.7,.,.,.,.
CC(C)(C)CC(=O)Nc1ccccc1[N+](=O)[O-],.,7.0,.,.,.,.
CC[C@@H](C(=O)C(C)[C@@H](O)[C@H](C)CCc1ccc(C)c(O)c1C(=O)O)C1OC(CC)(C2CC[C@](O)(CC)[C@H](C)O2)C[C@@H]1C (stereo partly drawn),.,13!,.,.,.,51
Cc1ccc(C(C)C)c(OCC(O)CN2CCOCC2)c1 (stereo not drawn),.,.,.,.,/,/
O=C(NC(=S)Nc1ccc2oc(-c3ccccc3)nc2c1)c1ccc(Cl)cc1,.,.,.,.,/,/
CCCCNCc1cc(Cl)c(OCC(=O)NC(C)(C)C)c(OCC)c1,.,7.0,.,.,.,.
O=C(C1CC12CCN(Cc1ncc[nH]1)CC2)N1CCN(Cc2ccccc2)CC1 (stereo not drawn),.,.,.,.,/,/
CC(C)c1ccc(N2CC(O)=C(c3nc4ccccc4[nH]3)C2=N)cc1,.,7.9,.,.,.,.
O=C(COc1ccc(Cl)cc1)Nc1ccc(Cc2ccncc2)cc1,.,5.4,.,.,.,.
Cc1ccc(-c2csc(N3CCN(CC(=O)Nc4ccc([N+](=O)[O-])cc4)CC3)n2)cc1,.,7.0,.,.,.,.
CC1CCN(C(=O)Cn2nc(SCc3ccccn3)nc2N)CC1,.,16.6,.,.,.,.
Cc1nn(C)cc1CNC(=O)c1cc(COc2ccc(F)cc2F)on1,.,.,.,.,/,/
CNC(=O)CN(c1ccc(OC)cc1)S(=O)(=O)c1ccccc1,.,.,.,.,/,/
Cc1cc(C(=O)Nc2sc3c(c2C#N)CCC(C)C3)cs1 (stereo not drawn),.,8.3,.,.,.,.
CC/C(C)=N/NC(=O)c1ccc(C(=O)N/N=C(\C)CC)cc1,.,8.3,.,.,.,.
Cc1ccc(C(=O)/C=C/C=C/C=C/N(C)C)o1,.,.,.,.,/,/
COC(=O)c1ccc(C2C(C(=O)OCc3ccc(OC)cc3)=C(C)NC3=C2C(=O)CC(C)(C)C3)cc1 (stereo not drawn),.,5.2,.,.,.,.
N#Cc1c(Oc2ccccc2)cc(Oc2ccccc2)cc1S(=O)Cc1ccccc1 (stereo not drawn),.,.,.,.,/,/
Cc1ccc(SC2CC(=O)N(c3ccc(F)cc3F)C2=O)cc1 (stereo not drawn),.,9.8,.,.,.,.
CC(=O)c1ccc(NC(=O)CN2CCCc3ccccc32)cc1,.,.,.,.,/,/
Cc1ccsc1CN(C)C(=O)CCc1nnc(-c2ccccc2)o1,.,.,.,.,/,/
COc1cc(N2CCOCC2)ccc1/C=C1\C(=O)NC(=S)N(c2ccc(F)cc2)C1=O,.,5.2,.,.,.,.
Cc1ncc(CO)c(/C=N/Nc2cccc(Cl)n2)c1O,.,.,.,.,/,/
CCN(CC)C(=O)C1CCCN(Cc2ccc(C)cc2)C1 (stereo not drawn),.,.,.,.,/,/
C=CCN(c1ccc(C(=O)Nc2ccc(Cl)cc2)cc1)S(C)(=O)=O,.,9.2,.,.,.,.
O=C(COc1ccc(Cl)cc1)Nc1ccc2c(c1)C(=O)N(c1ccccc1)C2=O,.,11.2,.,.,.,.
COC(=O)C(C)n1c(=O)c2c(nc3n(-c4ccc(C)c(C)c4)c(C)c(C)n23)n(C)c1=O (stereo not drawn),.,5.3,.,.,.,.
CCOc1ccc(C(=O)N2CCC(c3ncncc3-c3ccncc3)CC2)o1,.,18.2,.,.,.,.

# Compound activity deposited in PubChem BioAssay by The Scripps Research Institute Molecular Screening Center.
